# Screening data as filed in PubChem BioAssay.
# TrxR1 substrate: qHTS Assay for Substrates of Mammalian Selenoprotein Thioredoxin Reductase 1 (TrxR1): qHTS. purified TrxR1 substrate turnover, NADPH consumption readout. Potency, µM (top dose mostly 114 µM), for the others: at the top dose activity change, negative = substrate turnover. 390,000 compounds, 0.01% hits; note: nearly all actives have a fitted effect of over 50% in size
#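 Rat TrxR1, dispensed at 90 nM, was prereduced with 400 uM NADPH (final) for 5 min at ~22 deg C, then incubated with compound 15 min before 400 uM selenite. A first-read NADPH fluorescence drop versus no-compound background flagged substrates.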
# rTrxR1 inhibitor: qHTS Assay for Inhibitors of Mammalian Selenoprotein Thioredoxin Reductase 1 (TrxR1): qHTS. Thioredoxin reductase 1, cytoplasmic (Rattus norvegicus), O89049. recombinant rTrxR1, NADPH fluorescence consumption, selenite substrate. Potency, µM (doses to about 114 µM), without a hit: top-dose activity change, negative = inhibition, hits mostly inhibitors. 390,000 compounds, 1% hits. AID 588453, 2011; note: nearly all actives have a fitted effect of over 65% in size
#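 Rat TrxR1 (90 nM in the dispensed reagent) was pre-reduced with 400 uM NADPH for 5 min at room temperature, then incubated with compound for 15 min. After 400 uM selenite was added, NADPH fluorescence (Ex 340/Em 450 nm) was followed for 8 min.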
# RGS4 inh: Inhibitors of Regulator of G Protein Signaling (RGS) 4: qHTS. Regulator of G-protein signaling 4 (Homo sapiens), P49798. Transcreener GDP fluorescence polarization, RGS4-accelerated GTP hydrolysis. Potency, µM (titrated, usually from 114 µM), without a hit: at the top dose activity change, negative = inhibition, usual class: inhibitors. 390,000 compounds, 0.039% hits. AID 504845, 2011; note: nearly all actives have a fitted effect of over 75% in size
# Target sequence (P49798 whole entry, looked up): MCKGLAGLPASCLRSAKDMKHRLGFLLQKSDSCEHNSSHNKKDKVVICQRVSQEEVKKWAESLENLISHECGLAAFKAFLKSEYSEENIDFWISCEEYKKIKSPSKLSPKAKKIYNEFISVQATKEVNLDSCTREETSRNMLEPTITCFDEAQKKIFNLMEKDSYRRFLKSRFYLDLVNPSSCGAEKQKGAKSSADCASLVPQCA
#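 MLSMR compounds (23 nl, pin-transferred) preincubated 10 min at room temperature with a 500nM (2x) first reagent, then RGS4 at 900nM (2x) plus Transcreener GDP mix added; fluorescence polarization (620/688 nm) read before and after 90 min at 30 °C.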
# IDH1 R132H inh: qHTS for Inhibitors of mutant isocitrate dehydrogenase 1 (IDH1): qHTS. Potency, µM (doses to about 76.6 µM), for inactives: at the highest dose activity change, negative = inhibition, actives largely listed as inhibitors. Isocitrate dehydrogenase [NADP] cytoplasmic (Homo sapiens), O75874. IDH1-R132H enzyme, NADPH consumption, diaphorase/resazurin fluorescence. 390,000 compounds, 0.093% hits; note: nearly all actives have a fitted effect of over 65% in size
# Target sequence (O75874 whole entry R132H, stated change not applied): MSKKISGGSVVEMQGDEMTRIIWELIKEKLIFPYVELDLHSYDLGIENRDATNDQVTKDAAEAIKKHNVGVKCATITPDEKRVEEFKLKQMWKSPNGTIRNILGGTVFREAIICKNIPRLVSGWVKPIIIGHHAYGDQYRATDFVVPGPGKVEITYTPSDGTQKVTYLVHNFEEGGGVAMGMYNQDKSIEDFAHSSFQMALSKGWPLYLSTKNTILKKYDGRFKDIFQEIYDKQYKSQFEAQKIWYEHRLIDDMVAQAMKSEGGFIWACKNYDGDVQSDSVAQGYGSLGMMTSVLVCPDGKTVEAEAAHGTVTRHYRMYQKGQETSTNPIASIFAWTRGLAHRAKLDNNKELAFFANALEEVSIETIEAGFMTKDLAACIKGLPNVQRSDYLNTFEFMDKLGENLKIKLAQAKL
#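 IDH1-R132H (0.5 ug/mL dispensed) in pH 7.5 Tris buffer was preincubated 30 min with compound, then given a substrate mix of 0.016 mM NADPH and 2 mM alpha-KG for 80 min at room temperature; remaining NADPH was read by diaphorase/resazurin fluorescence.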
# Eya2 phos inh: qHTS Assay for Inhibitors of the Phosphatase Activity of Eya2; recombinant Eya2, OMFP fluorescence dephosphorylation (OMFP is methylfluorescein phosphate); Potency, µM (titrated, usually from 76.9 µM), for the others: top-dose activity, negative = inhibition, usual class: inhibitors; 330,000 compounds, 0.006% hits; AID 488837, 2010
#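 Eya2 (0.2 uM) preincubated 10 min at ambient with compound, then OMFP substrate added at 50 uM; 10 min reaction in 50 mM HEPES pH 7.5, 50 mM NaCl, 5 uM MgCl2, 0.05% BSA, 1 mM DTT. Fluorescence read at Ex 485/Em 525 nm.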
# An asterisk follows results filed as active; ? = inconclusive; . = not tested or not shown; ! = not active in a repeat; [ ] = another dose, or the depositor's remark. Compounds with a hit are over-represented: about 1.1% of the library has one in this group of screens. Calls come from the whole dose curve; as a rule, active = well fitted curve in the direction sought with a large enough effect; inconclusive = small, poorly fitted or top-dose-only effect, or another doubt; inactive = no such curve, though single readings can be large; an effect the other way counts as inactive or inconclusive. % is set by controls: 0 for no effect and ±100 for the full control effect; potency is the fitted concentration of half-maximal effect.
SMILES,TrxR1 substrate,rTrxR1 inhibitor,RGS4 inh,IDH1 R132H inh,Eya2 phos inh
CCCNC(=O)c1ccc(S(=O)(=O)c2ccc(OC)cc2)c([N+](=O)[O-])c1,5.6%,?,-2.5%,1.7%,2.6%
O=C(CCl)Nc1ncc(S(=O)(=O)c2ccc([N+](=O)[O-])cc2)s1,-1.3%,?,-1.1%,1.6%,0.9%
Cc1c(CC(=O)N2CCN(C(=O)C3COc4ccccc4O3)CC2)c(=O)oc2cc(O)ccc12 (stereo unspecified),870.5%,89.1µM*,-4.9%[56.9 µM],-5.2%,15.8%
CC(C)Oc1ccc(C(=O)CCN2CCOCC2)cc1,4.9%,3.55µM*,-85.6%,2.6%,.
COc1cc(NC(=O)c2ccc3c(c2)OCCO3)ccc1NC(=O)c1ccco1,5.4%,14.5%,4.1%,-3.4%,-0.6%
CCCCCCCCCCCCCCCCOC(=O)N1CCN(/[N+]([O-])=N/Oc2ccc([N+](=O)[O-])cc2[N+](C)=O)CC1,11.6%[0.457 µM],-30.9%,.,.,.
Cc1c(CC(=O)N2CCCCC2)c(=O)oc2cc(O)ccc12,925.1%,56.2µM*,11.8%,0.0%,.
COc1cc(OC)c(NC(=O)c2nn(C)c3c2COc2ccccc2-3)cc1Cl,6.2%,15.8µM*,-28.7%,13.6%,.
Cc1cccc(Nc2nnc(SCC(=O)NC(=O)CN3CCCC3=O)s2)c1,-12.8%,?,-32.0%,7.6%,10.9%
Cc1ccc(C)c(NC(=O)c2nc(S(=O)(=O)Cc3ccc(F)cc3)ncc2Cl)c1,3.3%,1.58µM*,-35.5%,-15.6%,.
CCc1nnc(NC(=O)c2nc(SCc3ccccc3F)ncc2Cl)s1,-4.0%,8.6%,-10.7%,1.8%,.
Nc1cccc2c1C(=O)N(C(=O)/C=C/c1cccc(Br)c1)C2=O,8.5%,20µM*,?,0.5%,?
COc1cccc(CN2CCNC(=O)C2CC(=O)O)c1OC (stereo unspecified),-0.9%,?,-5.4%,-9.9%,-6.7%
CCc1ccc(-c2nc(CS(=O)CC(=O)NCc3ccccc3)c(C)o2)cc1 (stereo unspecified),2.2%,31.6µM*,-7.5%,-4.1%,9.8%
N#Cc1ccccc1NC(=O)COC(=O)c1cccs1,-8.7%,-0.4%[57.1 µM],-0.6%,-13.9%,2.2%
Cc1nc(N2CCN(Cc3ccccc3)CC2)c(C#N)c2c1COC(C)(C)C2,-4.1%[57.1 µM],6.5%[57.1 µM],-3.3%,8.6%,-1.5%
NCCCC[C@H]1CNC(=O)C(=O)N1CCCCC1CCCCC1,8.8%[57.1 µM],4.2%[57.1 µM],-1.6%,2.0%,3.7%
COc1ccc(Cl)cc1C(Nc1cccnc1)c1ccc2cccnc2c1O (stereo unspecified),3.1%[57.1 µM],3.98µM*,?,-7.4%,-7.5%
COc1cc(NC(=O)CSCC(=O)Nc2cccc(C(F)(F)F)c2)c(Cl)cc1Cl,-8.4%,-19.4%,-11.6%,4.6%,16.4%
CCN(CC)c1c([N+](=O)[O-])ncn1C,9.7%[57.1 µM],6.0%[57.1 µM],-12.3%,1.4%,-16.7%
COc1ccc(C(C)=O)cc1COC(=O)c1cc(C)oc1C,-3.7%,10µM*,-16.9%,7.6%,3.1%
Cc1cccc(-c2nc3c(c(SCc4ccccc4Cl)n2)Cc2c(CO)cnc(C)c2O3)c1,-4.7%,-7.8%,2.3%,0.0%,.
Cc1cc(C)nc(SCC(=O)NC(=O)c2ccccc2O)n1,-3.7%[57.1 µM],12.6µM*,?,2.1%,-17.0%
O=C(CCN1CCOCC1)c1ccc(Cl)cc1,-4.2%[57.1 µM],?,?,-0.3%,-1.9%
Cc1cc(C2C(C#N)=C(N)SC(N)=C2C#N)c(C)s1,-4.6%,31.6µM*,?,-6.0%,17.6%
SMILES,TrxR1 substrate,rTrxR1 inhibitor,RGS4 inh,IDH1 R132H inh,Eya2 phos inh
CC(C)c1nnc(NC(=O)c2nc(S(=O)(=O)Cc3ccccc3F)ncc2Cl)s1,0.1%,50.1µM*,-17.2%,0.0%,0.4%
COCCn1c(C)c(C)c(S(=O)(=O)c2ccccc2)c1N,3.6%,20µM*,11.4%,-5.1%,?
CN(C)S(=O)(=O)c1cc(NC(=O)COC(=O)/C=C/c2ccco2)ccc1Cl,-5.8%,3.55µM*,?,2.7%,1.6%
CCc1nnc(NC(=O)[C@@H]2CCCN2C(=O)c2cccs2)s1,2.9%,3.8%,7.8%,.,.
c1coc(Cn2c(-c3ccco3)nc3ccccc32)c1,27.0%,3.16µM*,-40.1%,-1.0%,-16.0%
Cc1ccc(S(=O)(=O)c2cc3cc(C(=O)O)ccc3oc2=O)cc1,3.0%,17.0%,-8.9%,0.0%,.
COc1cc(C(C2C(=O)CC(C)(C)CC2=O)C2C(=O)CC(C)(C)CC2=O)ccc1O,3.7%,14.1µM*,?,2.9%,-10.7%
C=CCOc1ccc(C2/C(=C(\O)c3ccc(F)cc3)C(=O)C(=O)N2CCCN(C)C)cc1 (stereo unspecified),-4.2%,35.5µM*,8.7%,2.1%,21.0%
O=C(COC(=O)c1cc(-c2ccco2)nc2ccccc12)NCc1ccccc1,29.4%,44.7µM*,-32.5%,3.2%,9.4%
CCN(CC)C(=O)COC(=O)c1ccc(O)cc1,4.5%[57.1 µM],10.3%[57.1 µM],36.8%,5.5%,.
Oc1c(C(Nc2cccc(C(F)(F)F)c2)c2cccnc2)ccc2cccnc12 (stereo unspecified),-13.7%,14.1µM*,?,4.1%,1.6%
C=C1[C@@H](O)[C@H](Cc2ccccc2)N(Cc2ccccc2Br)S1(=O)=O,-3.2%,14.1µM*,13.0%,-1.1%[38.3 µM],.
COCCOC(=O)N1CCN(/[N+]([O-])=N/Oc2ccc([N+](=O)[O-])cc2[N+](=O)[O-])CC1,-4.5%[0.457 µM],8.91µM*,.,.,.
C#CCOCCOCCOCCNc1nc(N2CCN(C(=O)C([C@@H](C)CC)n3cc(C(N)COC(=O)C(F)(F)F)nn3)CC2)nc(N2CCN(C(=O)[C@H](CCCCN)n3cc(C(N)[C@H](C)CC)nn3)CC2)n1 (stereo partly specified),4.5%,50.1µM*,-33.4%,-10.2%,.
COc1nc(C#N)nc(N2CCCC2)n1,-1.5%,-26.4%,-6.8%,.,.
COc1ccc(C(=O)/C=C/C(=O)N(CC(=O)NC2CCCCC2)Cc2ccccc2OC)c(O)c1,8.0%[57.1 µM],?,?,-13.7%,0.8%
COC(=O)CCC/C=C1/SCC(NC(=O)c2ccccc2)C1NC(C)=O (stereo unspecified),-0.5%,19.6%,-11.9%,2.8%,-16.1%
Cc1ccc(-c2cc(C(=O)Nc3cccnc3)c3ccccc3n2)o1,19.8%,8.91µM*,?,3.7%,5.3%[15.4 µM]
